Where “and” joins values, the source holds several entries; their conditions need not be identical. Equal values may be shown once. Inconclusive results are not listed. Where a call stands in place of a potency, no number is given. Calls of active or inactive are those of the source. Calls come from the whole dose curve; as a rule, active = well fitted cell-killing curve with a large enough effect in the repeat runs; inconclusive = weak or mixed curves, or effect the other way; inactive = flat fitted curve, though single readings scatter.
Potency is the fitted concentration of half-maximal effect.

A short description of the assay: qHTS assay to identify small molecule antagonists of the estrogen receptor alpha (ER-alpha) signaling pathway using the BG1 cell line in the presence of 0.1 nM 17-beta-estradiol - cell viability counter screen (AID 1259241). Note: nearly all actives have a fitted effect of over 40% in size. Particulars: VM7Luc4E2 (BG1) viability, CellTiter-Fluor protease, 22 h, 0.1 nM estradiol agonist added; series mostly up to 92.4 µM. The text has this:
National Center for Advancing Translational Sciences [NCATS]
NIH Chemical Genomics Center [NCGC]
U.S. Environmental Protection Agency [EPA]
National Institutes of Environmental Health Sciences [NIEHS]
National Toxicology Program [NTP]
U.S. Food and Drug Administration [FDA]
Estrogen receptor (ER), a member of the nuclear hormone receptor plays an important role in development, metabolic homeostasis and reproduction. Two subtypes of ER, ER-alpha and ER-beta, have similar expression patterns with some uniqueness in both types. Endocrine disrupting chemicals (EDCs) and their interactions with steroid hormone receptors like ER causes disruption of normal endocrine function. Therefore, it is important to understand the effect of environmental chemicals in ER signaling pathway. For identifying ER antagonists, VM7Luc4E2 cell line was used to screen against Tox21 compound libraries.
VM7Luc4E2 cell line (provided by Denison MS, University of California) endogenously express full-length ER-alpha and is stably transfected with a plasmid containing four estrogen responsive elements (ERE) upstream of a luciferase reporter gene. The current screening for identification of ER-alpha inhibitors against Tox21 compound libraries used lower concentration (0.1 nM) of 17beta-Estradiol as a stimulator. The cytotoxicity of the Tox21 compound libraries against VM7Luc4E2 cell line was tested by measuring live-cell protease activity using CellTiter-Fluor assay in the same wells.
Tox21 Assay Protocol Summary:
VM7Luc4E2 cells were cultured in phenol red free assay medium containing 10% charcoal stripped FBS for 5 days prior to the assay. The cells were dispensed at 4,000 cells/well in 4 uL of assay medium into white wall/solid-bottom 1536-well plates (Corning Life Sciences, Corning, NY) using a Multidrop Combi (ThermoFisher Scientific, Waltham, MA) dispenser. After the assay plates were incubated at 37C and 5% CO2 for 24 hr, 23 nL of compounds dissolved in DMSO, positive controls or DMSO only was transferred to the assay plates by a Pintool station (Kalypsys, San Diego, CA). The transfer of compounds was followed by the addition of 1 uL of 0.1 nM (final concentration) agonist (17beta-Estradiol)/assay medium using a Flying Reagent Dispenser (FRD, Aurora Discovery, San Diego, CA). The plates were incubated at 37C and 5% CO2 for 22 hr. For cytotoxicity assay, 1 uL of CellTiter-Fluor reagent (Promega Corporation, Madison, WI) was added to each well using the FRD and after 30 min incubation at 37C and 5% CO2, The fluorescence intensity was measured using ViewLux plate reader (PerkinElmer, Shelton, CT).
Regarding `CO[C@H]1C=CO[C@@]2(C)Oc3c(C)c(O)c4c(O)c(c(/C=N/N5CCN(C)CC5)c(O)c4c3C2=O)NC(=O)/C(C)=C\C=C[C@H](C)[C@H](O)[C@@H](C)[C@@H](O)[C@@H](C)[C@H](OC(C)=O)[C@@H]1C`, the Potency is 27.4 µM (active) and 19.6 µM (active) and 13.3 µM (active).
For the compound `CC(C)=CCC/C(C)=C/CO`, the Potency result was “inactive”.
As for `C[C@]12CC[C@@H]3c4ccc(O)cc4CC[C@H]3[C@@H]1CCC2=O`, the entry is “inactive”; as for `C=CC(=O)NC(C)(C)CS(=O)(=O)O`, “inactive”.
As for `CC(=O)OC/C=C(C)/C=C/C=C(C)/C=C/C1=C(C)CCCC1(C)C`, the Potency result was “inactive”.
Consider `CC(=O)CCC(C)C`, for which the Potency entry is “inactive”.
As for `NC(=O)OCC(COC(N)=O)c1ccccc1`, the Potency result is “inactive”.
For `O=C1CCCCCN1`, the Potency result was “inactive”.
In the case of `CCCCNC(=O)NS(=O)(=O)c1ccc(N)cc1`, the Potency result was “inactive”.
For `CC(O)COc1ccccc1` (stereo not given), the Potency entry was “inactive”.
For the compound `COCCOCCOC`, the Potency result was “inactive”.
As for `NCCNc1cccc2ccccc12`, the Potency entry is “inactive”.
Take `C[C@]12CC[C@@H]3c4ccc(O)cc4C[C@@H](CCCCCCCCCS(=O)CCCC(F)(F)C(F)(F)F)[C@H]3[C@@H]1CC[C@@H]2O` (stereo not given in full): the Potency result was “inactive”.
As for `CCCCCCCCOc1ccc(C(=O)c2ccccc2)c(O)c1`, the Potency entry was “inactive”.
With `Nc1cccc(N)c1`, the Potency entry is “inactive”.
`COc1ccccc1O`: the Potency result is “inactive”.
Take `C[C@]12C=CC(=O)C=C1CC[C@@H]1[C@@H]2C(=O)C[C@@]2(C)[C@H]1CC[C@]2(O)C(=O)CO`: the Potency result is “inactive”.
`CC(=O)c1ccc(S(=O)(=O)NC(=O)NC2CCCCC2)cc1`: the Potency entry is “inactive”.
Turning to `CC(C)CC(C)CC(O)CC(C)C` (stereo not given), the Potency result was “inactive”.
As for `Cc1cccc(Nc2cc(Cl)nc(SCC(=O)O)n2)c1C`, the entry is “inactive”; as for `Cc1cnc(NC(=O)C2=C(O)c3ccccc3S(=O)(=O)N2C)s1`, “inactive”.
Consider `C#C[C@]1(O)CC[C@H]2[C@@H]3CCc4cc(O)ccc4[C@H]3CC[C@@]21C`, for which the Potency entry is “inactive”.
For the compound `NC(N)=NC(N)=NCCc1ccccc1`, the Potency entry is “inactive”.
As to `C=C(C)C(N)=O`, the Potency entry was “inactive”.
`CN(C)Cc1cc(CN(C)C)c(O)c(CN(C)C)c1`: the Potency result was “inactive”.
With `O=c1cc[nH]c(=O)[nH]1`, the Potency result is “inactive”.
Regarding `CCCCC/C(C=O)=C\c1ccccc1`, the Potency entry is “inactive”.
As to `C1CNCCN1`, the Potency result was “inactive”.
In the case of `OCCCc1ccccc1`, the Potency result was “inactive”.
As for `CCc1cc(C(N)=S)ccn1`, the Potency entry is “inactive”.
To `CC1(C)O[C@@H]2[C@@H](CO[C@@]3(COS(N)(=O)=O)OC(C)(C)O[C@@H]23)O1` belongs “inactive”.
To `CC(C)(C)CC(C)(C)c1ccc(O)c(-n2nc3ccccc3n2)c1` belongs “inactive”; to `N[C@@H](Cc1c[nH]c2ccccc12)C(=O)O`, “inactive”; to `COc1ccccc1NC(=O)CC(C)=O`, “inactive”.
Regarding `CCOC(=O)C(C)(C)Oc1ccc(Cl)cc1`, the Potency entry is “inactive”.
On to `CC(C)Cc1ccc(C(C)C(=O)O)cc1` (stereo not given), for which the Potency entry was “inactive”.
Consider `CCN1CCCC1=O`, for which the Potency result is “inactive”.
Take `COC(=O)C1CCC(C(=O)OC)CC1` (stereo not given): the Potency entry was “inactive”.
As for `CCCCOCCOCCOC(C)=O`, the entry is “inactive”.
For the compound `COc1cc2c(c(OC)c1OC)-c1ccc(OC)c(=O)cc1[C@@H](NC(C)=O)CC2`, the Potency result is “inactive”.

These data come from PubChem BioAssay (Tox21).
